DRD3 agonist: activates the human D3 dopamine receptor. D3R DiscoveRx beta-arrestin cells, luminescence, 90 min. max activation, %. P35462. 410,000 tested, 0.58% active. AID 652048; in the data active = max activation above about 30%; also: 0% is about no effect
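Cells at 1500/well, incubated overnight, then treated with pinned compounds (dopamine as control) for 90 min at 37 degrees C. DiscoveRx reagent added for 30 - 60 minutes at room temperature; luminescence read.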
DRD3 antagonist: D3 dopamine receptor (human) antagonism; P35462; D3R cells, DiscoveRx beta-arrestin luminescence, antagonist mode; active compounds read low; max response, negative = inhibition, %; 360,000 tested, 2.5% active; AID 652054; in the data active = max response below about -50%; also: % is scaled to controls: 0 for no effect and ±100 for the full control effect
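Cells expressing the human receptor were seeded at 1500 cells/well, incubated overnight at 37 degrees C in 5% CO2, then exposed to library compounds with dopamine controls for 90 minutes at 37 degrees C before luminescent detection.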
D1 ag: agonists of human D1 dopamine receptor; HEK293 T-REx D1 cells, calcium flux, agonist mode; activation, % at 2 µM; 360,000 tested, 1% active; AID 504660; in the data active = activation above about 30%; also: 0% is about no effect
Target sequence (P21728 whole entry, looked up): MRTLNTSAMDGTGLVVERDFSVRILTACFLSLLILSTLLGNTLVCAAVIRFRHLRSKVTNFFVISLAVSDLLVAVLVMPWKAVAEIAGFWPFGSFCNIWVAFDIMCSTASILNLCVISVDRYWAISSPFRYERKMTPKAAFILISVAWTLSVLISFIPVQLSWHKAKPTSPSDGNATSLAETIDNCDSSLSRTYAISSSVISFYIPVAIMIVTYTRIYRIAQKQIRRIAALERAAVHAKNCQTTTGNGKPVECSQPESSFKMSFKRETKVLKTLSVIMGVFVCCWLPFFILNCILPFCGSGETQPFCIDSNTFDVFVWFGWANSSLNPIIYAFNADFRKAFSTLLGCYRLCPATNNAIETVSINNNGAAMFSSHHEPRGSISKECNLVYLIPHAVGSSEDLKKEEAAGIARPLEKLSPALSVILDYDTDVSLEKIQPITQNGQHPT
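Tetracycline-induced HEK293 TREx D1 cells, force-coupled to calcium signalling, were dye-loaded with a no-wash calcium kit. Compound was pin-added after a 10 s baseline. Fluorescence was read kinetically at 1 cycle/s for 180 s, with calcium rises flagged as agonism.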
D1 potentiator: human D1 dopamine receptor positive modulation. HEK293 TREx D1 cells, calcium flux, dopamine EC20 potentiation. potentiation, % at 10 µM. AID 504651. P21728. 360,000 tested, 0.036% active; in the data active = potentiation above about 30%; also: 0% is about no effect
D1 antagonist: human D1 dopamine receptor antagonism | P21728 | HEK293 TREx D1 cells, calcium flux, dopamine EC80; active compounds read low | activity change, negative = inhibition, % at 10 µM | 360,000 tested, 3.2% active | AID 504652; in the data active = activity change below about -30%; also: % is scaled to controls: 0 for no effect and ±100 for the full control effect
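Using tetracycline-induced force-coupled D1 Hek293 cells and a calcium dye, signals were followed for 180 s after compound, then for 180 s after EC80 dopamine, to detect inhibitors.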
* marks the source's active call; other numbers are inactive results; ? = inconclusive; / = not tested or not shown; ! = not active in a repeat. The list is not random: actives were taken first. Their share in the collection is about 6%.

SMILES	DRD3 agonist	DRD3 antagonist	D1 ag	D1 potentiator	D1 antagonist
CSc1nnc(NC(=O)c2ccc(S(=O)(=O)N3CCOCC3)cc2)s1	2	-59*	3	-1	0
Cc1cc(Cl)ccc1NC(=O)/N=C1/NC(=O)CS1	8	3	/	/	/
CC(C)(C)c1ccccc1OCCOCCN1CCCCCC1	-14	-62*	7	-6	/
CC1(C)CC(=O)C(N=Nc2cccc([N+](=O)[O-])c2)=C(O)C1	-18	-67*	3	-1	5
S=C(NCCc1ccccc1)NC1CC2CCC(C1)N2Cc1ccccc1 (configuration not stated)	-14	-74*	39*	-5	-66*
O=C1Nc2cc(C(=O)N3CCOCC3)ccc2SC1N1CCOCC1 (configuration not stated)	7	-5	-1	0	-7
C=CCc1ccc(OCCN2CCc3ccccc3C2)c(OC)c1	-16	-75*	2	-4	-16
COc1cc(C(=O)N(CCc2ccccc2)C2=CC3CCC(C2)N3C)cc(OC)c1OC (configuration not stated)	-1	6	2	-2	-18
COc1ccccc1OCCSc1nc2ccc([N+](=O)[O-])cc2s1	3	14	3	-14	-57*
CCc1ccc([C@@H]2C[C@H]3[C@@H](CN2S(=O)(=O)c2ccc(C)cc2)C(=O)C[C@@H](c2cccc(Cl)c2)N3S(=O)(=O)c2ccc(C)cc2)cc1	-7	-7	/	/	/
Fc1ccccc1N1CCN(CC2CCCCC2)CC1	-5	0	4	-16	-13
Cc1cccc(OCC(=O)Nc2nonc2-c2ccc(Br)cc2)c1C	-20	/	-1	-1	6
COc1ccc(OC)c(NC(=O)Cn2c(=O)n(-c3ccc(Cl)cc3)c(=O)c3c(C)c(C)sc32)c1	1	/	0	1	-1
CCOC(=O)c1ccc(Nc2cc(-c3ccccc3)nc(C)n2)cc1	10	/	1	-1	1
O=C(Cn1cnc2c(nnn2-c2ccccc2)c1=O)NCc1ccc(F)cc1	-2	11	1	-4	-60*
CCOC(=O)c1c(NC(C)=O)c2c3c(sc2n1Cc1nc(-c2cccc(C)c2)oc1C)CCCC3	-2	/	0	2	-3
COc1ccc(NS(=O)(=O)c2cc(NC(=O)COc3ccc(OC)cc3)ccc2N2CCOCC2)cc1	-5	3	/	/	/
COc1cccc(C(=O)CC2(O)C(=O)Nc3ccc(Cl)cc32)c1 (configuration not stated)	0	/	11	2	10
CC(=O)Nc1ccc(SC[C@H](Cc2ccccc2)N2CC[C@@H](O)CCC2=O)cc1	-8	-2	-1	-1	-18
COc1cc(Cl)c(NS(=O)(=O)c2ccc(-c3cnc(C4CC4)o3)cc2)c(OC)c1	-24	/	22	1	-29
COc1ccc2cc3cc(C(=O)NCCN4CCN(Cc5ccccc5)CC4)oc3nc2c1	-12	-61*	1	-6	20
N#Cc1cc2c(nc1SCC(=O)O)CCCCC2	-17	-11	4	2	-6
OC1CCN(Cc2cn(Cc3ccccc3)nc2-c2cc3ccccc3o2)CC1	-14	-11	25	-6	-31*
O=C(NNC(=S)Nc1ccccc1C(F)(F)F)C1CC1	5	-16	1	-6	-37*
C=CCOC(=O)c1cn(CC)c2nc(C)ccc2c1=O	6	-4	-1	4	-9
SMILES	DRD3 agonist	DRD3 antagonist	D1 ag	D1 potentiator	D1 antagonist
Cc1ccc(C(=O)CCS(=O)(=O)c2ccc(Br)cc2)cc1	6	-1	6	-2	1
CC(C)(C)OC(=O)n1c2ccsc2c2cnn(Cc3ccccc3F)c(=O)c21	/	/	0	5	10
Cc1ccc2ncc(C(=O)NC(C)c3ccccc3)c(=O)n2c1 (configuration not stated)	12	/	0	-2	-34*
O=C(NC1CCCC1)c1cc(-c2cccs2)on1	-13	-13	2	2	-42*
S=c1[nH]nc(-c2cccnc2)n1-c1ccc2c(c1)OCCO2	-3	?	3	-2	-46*
O=C(c1ccc2c(c1)N(Cc1cccc(Cl)c1)C(=O)c1ccccc1S2(=O)=O)N1CCC(Cc2ccccc2)CC1	4	/	5	-3	-34*
CCSc1nc(-c2ccc(Cl)cc2)nc2c1Cc1c(CO)cnc(C)c1O2	2	/	1	3	9
Cn1c(=O)cc(SCC(=O)NCCN2CCN(c3ccccc3F)CC2)c2cc(Cl)ccc21	-4	-63*	/	/	/
O=C(c1ccc2ccccc2c1)C1CCCN(S(=O)(=O)c2cccnc2)C1 (configuration not stated)	5	11	10	-8	-53*
COc1ccc(NC(=O)c2c(NC(=O)C(F)(F)F)sc3c2CCCCC3)cc1	-5	/	59*	-2	-36*
Cn1c(=N)n(CC(=O)O)c2ccccc21	-4	-62*	7	5	-11
CCN1CCCC1CNCC(=O)Nc1ccc(OC(F)(F)F)cc1 (configuration not stated)	-2	-22	7	-7	1
CC(C)(C)n1cnc2cc(NCc3ccccc3Cl)ccc21	-19	/	4	1	2
O=C1c2ccccc2C(=O)C1c1ccc(Br)cc1	88*!	-4	0	-6	-3
O=C(Nc1ccccc1C(=O)O)c1ccc(Br)c(S(=O)(=O)NCc2ccccc2)c1	39*	79	2	2	8
COc1ccccc1Nc1sc(C(=O)c2ccc(F)cc2)c(N)c1S(=O)(=O)c1ccc(C)cc1	-9	/	32*	-1	16
c1ccc(CCNCCOc2ccccc2)cc1	-3	?	1	-11	-53*
CCCNC(=S)NC1CC2CCCC(C1)N2Cc1ccccc1OC (configuration not stated)	-3	-11	/	/	/
Cc1cc(C)n(CCc2nc3c4ccccc4nc(N4CCN(c5ccccc5)CC4)n3n2)n1	-7	/	0	-1	8
CC(C)(C)c1ccc(OC(=O)Cn2c(C(F)(F)F)nc3ccccc32)cc1	-3	12	13	-2	-8
CC(=O)OCC(=O)c1c[nH]c2ccccc12	2	0	0	-6	11
Cc1ccc(CN2CCN(C/C=C/c3ccc(F)cc3)CC2CCO)o1 (configuration not stated)	-14	-93*	4	1	-9
CCCC(=O)O[C@]1(C(=O)COC(=O)CC)CC[C@H]2[C@@H]3CCC4=CC(=O)CC[C@]4(C)[C@H]3[C@@H](O)C[C@@]21C	1	/	/	/	/
COc1ccc(CC(N)c2csc(NC(=O)Nc3ccccc3-c3ccccc3)n2)cc1 (configuration not stated)	5	9	/	/	/
CN(C)S(=O)(=O)c1ccc(Cl)c(C(=O)NC2CCN(Cc3ccccc3)C2)c1 (configuration not stated)	-13	-59*	5	-3	11
Cc1nn(CCc2nn[nH]n2)c2nc(-c3ccc(C4CCCCC4)cc3)cc(C(F)(F)F)c12	17	14	9	-6	-46*

From PubChem BioAssay
